The values below come from PubChem BioAssay (EPA / NIEHS).

Records with an inconclusive call do not appear. The source made the active and inactive calls. The calls were made as follows: active = hit-call score of the fitted dose curve at least 0.9, where 1 is the maximum; inconclusive = response in the unintended direction; inactive = score below 0.9.

A short description of test [1]: TOX21_p53_BLA_p2_viability: Viability Assessment in the Tox21 HCT-116 p53 Agonism Beta-lactamase Assay, Phase 2 (AID 2283591).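 Also: compound exposure lasted 16 h at 37 °C; actives lower the ATP signal meaning cytotoxicity.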 The method, boiled down:
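HCT-116 p53-bla cells (4000/well) rested 5 h at 37C, then received compounds in DMSO (217-fold dilution) for 16 h at 37C, 5% CO2. After the CCF4 read, CellTiter-Glo was added; ATP luminescence was read after 30 min at room temperature.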

Test [2] addresses Cellular tumor antigen p53 (Homo sapiens) (UniProt P04637). In words: TOX21_p53_BLA_p2_ratio: Tox21 HCT-116 p53 Agonism Beta-lactamase Assay, Ratio, Phase 2 (AID 2283592). The method in brief:
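Cleaved-to-uncleaved substrate ratio (460 vs 530 nm) measured in HCT116 cells with an inducible beta-lactamase reporter linked to p53 activity. Compounds incubated 16 h at 37C before 2 h room-temperature CCF4-AM loading.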

For test [3] the target is unchanged. The test is described as follows: TOX21_p53_BLA_p3_ratio: Tox21 HCT-116 p53 Agonism Beta-lactamase Assay, Ratio, Phase 3 (AID 2283596). The method in brief:
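Cells were seeded at 4000/well, rested 5 h at 37C, then dosed with DMSO compound solutions (217-fold dilution) for 16 h. CCF4-AM substrate was loaded for 2 h at room temperature, and the 460/530 nm emission ratio was fitted for gain of signal versus DMSO.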

The nature of test [4]: TOX21_p53_BLA_p4_viability: Viability Assessment in the Tox21 HCT-116 p53 Agonism Beta-lactamase Assay, Phase 4 (AID 2283597).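 Also: hits lower the luminescence signal meaning cytotoxicity.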 The method, boiled down:
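Viability is taken as cellular ATP: after 16 h compound exposure of HCT116 cells and a 2 h room-temperature CCF4-AM substrate step, CellTiter-Glo reagent is added and luminescence is measured 30 min later.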

Test [5] has as its target Cellular tumor antigen p53 (Homo sapiens) (UniProt P04637). In words: TOX21_p53_BLA_p5_ratio: Tox21 HCT-116 p53 Agonism Beta-lactamase Assay, Ratio, Phase 5 (AID 2283599). The method, boiled down: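 HCT-116 cells carrying a p53-inducible beta-lactamase reporter were seeded at 4000 cells/well and dosed after 5 h with compound in DMSO (217-fold dilution). After 16 h at 37C, CCF4-AM substrate was added for 2 h, and the 460/530 nm emission ratio was scored as gain-of-signal versus DMSO.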

The nature of test [6]: TOX21_p53_BLA_p5_viability: Viability Assessment in the Tox21 HCT-116 p53 Agonism Beta-lactamase Assay, Phase 5 (AID 2283600). The method in brief: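 Viability is taken from cellular ATP content, measured by luciferase luminescence in the same wells after the beta-lactamase ratio read. Cells are seeded at 4000 per well and exposed to DMSO-dissolved compounds, diluted 217-fold, for 16 h.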

The target in test [7] is Cellular tumor antigen p53 (Homo sapiens) (UniProt P04637). The test is described as follows: TOX21_p53_BLA_p4_ratio: Tox21 HCT-116 p53 Agonism Beta-lactamase Assay, Ratio, Phase 4 (AID 2283601). The method in brief: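 HCT116 cells carrying an inducible beta-lactamase reporter were plated at 4000 cells/well, rested 5 h, then exposed to compounds in DMSO (217-fold dilution) for 16 h at 37C. CCF4-AM substrate was loaded 2 h at room temperature; 460/530 nm emission ratio scored gain-of-signal versus DMSO.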
Cellular tumor antigen p53 (Homo sapiens), sequence (P04637 whole entry, looked up): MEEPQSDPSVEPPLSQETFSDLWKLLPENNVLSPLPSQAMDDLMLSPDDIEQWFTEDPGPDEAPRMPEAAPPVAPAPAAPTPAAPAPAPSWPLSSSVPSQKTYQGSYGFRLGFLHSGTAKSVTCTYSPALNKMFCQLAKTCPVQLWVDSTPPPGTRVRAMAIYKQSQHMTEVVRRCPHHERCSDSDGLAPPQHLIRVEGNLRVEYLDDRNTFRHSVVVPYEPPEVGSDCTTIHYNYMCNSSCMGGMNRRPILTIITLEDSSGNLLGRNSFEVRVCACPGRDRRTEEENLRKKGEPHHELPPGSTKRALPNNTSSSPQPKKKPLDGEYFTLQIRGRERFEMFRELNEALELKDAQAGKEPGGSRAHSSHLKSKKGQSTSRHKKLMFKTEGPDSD

As for `COc1ccc(OC)c(C(O)CNC(=O)CN)c1` (stereo not drawn), the compound was classed as inactive in test [1], in test [2], in test [3], in test [4], in test [5] and in test [6]. In test [7], the result was inactive.

The AC50 is the concentration giving half of the maximal activity seen. For the compound `CN(C)CC/C=C1\c2ccccc2Sc2ccc(Cl)cc21`, the result in test [1], in test [3], in test [5] and in test [6] was inactive. For the same compound, the AC50 in test [2] is 33.1 µM (active); in test [4] it was 35.7 µM (active); in test [7] it was 21.9 µM (active).

Regarding `COc1ccc(CCNC[C@H](O)c2ccc(O)cc2)cc1OC`, the compound was called inactive in test [1], in test [2], in test [3], in test [4], in test [5] and in test [6]. Besides, the outcome in test [7] was inactive.

For `N#CCC(=O)NN`, the result in test [1], in test [2], in test [3], in test [4], in test [5] and in test [6] was inactive. The outcome in test [7] was inactive.

With `C=C1C[C@@]23CC[C@H]4[C@@](C)(CCC[C@@]4(C)C(=O)O[C@@H]4O[C@H](CO)[C@@H](O)[C@H](O)[C@H]4O)[C@@H]2CC[C@]1(O[C@@H]1O[C@H](CO)[C@@H](O)[C@H](O[C@@H]2O[C@H](CO)[C@@H](O)[C@H](O)[C@H]2O)[C@H]1O[C@@H]1O[C@H](CO)[C@@H](O)[C@H](O)[C@H]1O)C3`, the result in test [1], in test [2], in test [3], in test [4], in test [5] and in test [6] was inactive. Besides, the result in test [7] was inactive.

On to `Clc1ccc2n[nH]nc2c1`, for which the call in test [1], in test [2], in test [3], in test [4], in test [6] and in test [7] was inactive. In addition, the AC50 in test [5] was 55.7 µM (active).

Regarding `O=C=Nc1ccc(Cc2ccc(N=C=O)cc2)cc1`, the outcome in test [1], in test [2], in test [3], in test [4], in test [5] and in test [6] was inactive. Besides, in test [7], the outcome was inactive.

For the compound `CC(C)COC(=O)c1ccc(N)cc1`, the compound was called inactive in test [1], in test [2], in test [3], in test [4], in test [5] and in test [6]. The result in test [7] was inactive.

Regarding `O=C(Nc1ccc([N+](=O)[O-])cc1)Nc1ccc([N+](=O)[O-])cc1`, the outcome in test [1], in test [2], in test [3], in test [4], in test [5] and in test [6] was inactive. In test [7], the outcome was inactive.

Consider `Cc1cc(C(C)(C)C)c(O)c(C)c1CC1=NCCN1`, for which the compound was called inactive in test [1], in test [2], in test [3], in test [4], in test [5] and in test [6]. Also, the result in test [7] was inactive.

For `CCc1cccc2c3c([nH]c12)C(CC)(CC(=O)O)OCC3` (stereo not drawn), the call in test [1], in test [2], in test [3], in test [4], in test [5] and in test [6] was inactive. For the same compound, in test [7], the outcome was inactive.

Regarding `CC(=O)O[C@@H]1C(=O)O[C@@H]2[C@H]1OC(=O)[C@@H]2OC(C)=O`, the result in test [1], in test [2], in test [3], in test [4], in test [6] and in test [7] was inactive. Further, the AC50 in test [5] was 36.7 µM (active).

For `CCC=CC#N`, the outcome in test [1], in test [2], in test [3], in test [4], in test [5] and in test [6] was inactive. Moreover, the outcome in test [7] was inactive.

For `CC(=O)Oc1cccc(O)c1`, the compound was classed as inactive in test [1], in test [2], in test [3], in test [4], in test [5] and in test [6].

`CCC(=O)O[C@H]1CC[C@H]2[C@@H]3CCc4cc(O)ccc4[C@H]3CC[C@]12C`: the result in test [1], in test [2], in test [3], in test [5], in test [6] and in test [7] was inactive. For the same compound, the concentration at half-maximal activity (AC50) in test [4] was 37.2 µM (active).

With `N[C@@H](CSSC[C@H](N)C(=O)O)C(=O)O`, the call in test [1], in test [2], in test [3], in test [4], in test [5] and in test [6] was inactive. Further, in test [7], the outcome was inactive.

For `Cc1ccc([N+](=O)[O-])cc1Cl`, the compound was classed as inactive in test [1], in test [2], in test [3], in test [4], in test [5] and in test [6]. For the same compound, in test [7], the outcome was inactive.

In the case of `FC(F)OC(Cl)C(F)(F)F` (stereo not drawn), the outcome in test [1], in test [2], in test [3], in test [4], in test [5] and in test [6] was inactive. Further, in test [7], the outcome was inactive.

Regarding `S=C1SCN(Cc2ccccc2)CN1Cc1ccccc1`, the compound was classed as inactive in test [1], in test [2], in test [3], in test [4], in test [5] and in test [6]. The result in test [7] was inactive.

Consider `CC(C)NCC(O)COc1ccc(COCCOC(C)C)cc1` (stereo not drawn), for which the call in test [1], in test [2], in test [3], in test [4], in test [5] and in test [6] was inactive. Further, in test [7], the result was inactive.

On to `Cc1ncc(CO)c(CN)c1O`, for which the compound was classed as inactive in test [1], in test [2], in test [3], in test [4], in test [5] and in test [6]. In test [7], the result was inactive.

For `CCN(Cc1ccccc1)c1ccccc1`, the compound was classed as inactive in test [1], in test [2], in test [3], in test [4], in test [5] and in test [6]. Besides, the outcome in test [7] was inactive.

In the case of `C[C@@H]1NC(=O)[C@@H](N)CNC(=O)[C@H](C2CCNC(N)=N2)NC(=O)/C(=C/NC(N)=O)NC(=O)[C@H](CNC(=O)C[C@@H](N)CCCN)NC1=O` (stereo partly drawn), the outcome in test [1], in test [2], in test [3], in test [4], in test [5] and in test [6] was inactive. For the same compound, the outcome in test [7] was inactive.

For the compound `O=C(OCC(COC(=O)c1ccccc1)(COC(=O)c1ccccc1)COC(=O)c1ccccc1)c1ccccc1`, the call in test [1], in test [2], in test [4], in test [5], in test [6] and in test [7] was inactive. Also, in test [3], the AC50 is 54.3 µM (active).

Take `CC(C)[N+]1(C)[C@@H]2CC[C@H]1CC(OC(=O)C(CO)c1ccccc1)C2` (stereo partly drawn): the call in test [1], in test [2], in test [3], in test [4], in test [5] and in test [6] was inactive. The outcome in test [7] was inactive.

Turning to `CNc1ccccc1`, the compound was called inactive in test [1], in test [2], in test [3], in test [4], in test [5] and in test [6]. In test [7], the result was inactive.

With `NS(=O)(=O)c1cc2c(cc1Cl)NC(C1CC3C=CC1C3)NS2(=O)=O` (stereo not drawn), the result in test [1], in test [2], in test [3], in test [4], in test [5] and in test [6] was inactive. For the same compound, the result in test [7] was inactive.
